PubChem BioAssay AID1159580 (chemical genetic matrix, 2015)
Values joined by “and” are separate entries in the source; they are usually repeats but may differ in a detail not shown here. Equal entries are not always repeated. In all, about 5,500 compounds went through this assay and about 2,000 (36%) were called active. About 18% were inconclusive and are not listed. Rule as the data show it: active = normalized growth mostly below about 0.91 (no sharp cut-off); inconclusive = no clear call, values can overlap the other calls; inactive = mostly above about 0.92. The list shows a part of the results.

Assay: chemical genetic growth profiling, strain panel (AID 1159580);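 also: tested at 20 µM; growth read once vehicle control cultures reached saturation at 30 °C; 1 = growth at the plate median or of vehicle wells; lower values mean less growth of the strain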
Conditions: growth OD

Measured: normalized growth

CCCCNc1cc(C(=O)O)cc(S(N)(=O)=O)c1Oc1ccccc1
inactive: S. cerevisiae deletion strains, locus YKL009W, strain mrt4, hits give low values 0.979 | S. cerevisiae deletion strains, locus YKL068W, hits give low values 0.986 | S. cerevisiae deletion strains, locus YKL085W, strain MDH1 (second series), hits give low values 0.989 | S. cerevisiae deletion strains, locus YKL085W, strain MDH1, hits give low values 0.989 | S. cerevisiae deletion strains, locus YKL160W, strain elf1, hits give low values 0.995 | S. cerevisiae deletion strains, locus YKL190W, strain CNB1, hits give low values 0.994 | S. cerevisiae deletion strains, locus YKR001C, strain vps1, hits give low values 0.983 | S. cerevisiae deletion strains, locus YKR026C, strain gcn3, hits give low values 1.01 | S. cerevisiae deletion strains, locus YKR091W, strain srl3, hits give low values 1 | S. cerevisiae deletion strains, locus YLL001W, strain dnm1, hits give low values 1 | S. cerevisiae deletion strains, locus YLL026W, hits give low values 0.992 | S. cerevisiae deletion strains, locus YLL041C, strain sdh2, hits give low values 0.991 | S. cerevisiae deletion strains, locus YLR027C, strain aat2, hits give low values 1.01 | S. cerevisiae deletion strains, locus YLR039C, strain RIC1, hits give low values 1.01 | S. cerevisiae deletion strains, locus YLR058C, strain SHM2, hits give low values 0.988 | S. cerevisiae deletion strains, locus YLR102C, strain apc9, hits give low values 0.984 | S. cerevisiae deletion strains, locus YLR113W, strain HOG1, hits give low values 1.04 | S. cerevisiae deletion strains, locus YLR221C, strain rsa3, hits give low values 1 | S. cerevisiae deletion strains, locus YLR258W, strain gsy2, hits give low values 0.995 | S. cerevisiae deletion strains, locus YLR262C, strain YPT6 (second series), hits give low values 1.02 | S. cerevisiae deletion strains, locus YLR262C, strain YPT6, hits give low values 1.02 | S. cerevisiae deletion strains, locus YLR268W, strain sec22, hits give low values 0.965 | S. cerevisiae deletion strains, locus YLR320W, strain mms22, hits give low values 0.976 | S. cerevisiae deletion strains, locus YLR330W, strain CHS5, hits give low values 0.995 | S. cerevisiae deletion strains, locus YLR342W, strain FKS1 (second series), hits give low values 0.975 | S. cerevisiae deletion strains, locus YLR342W, strain FKS1, hits give low values 0.976 | S. cerevisiae deletion strains, locus YLR357W, strain rsc2, hits give low values 0.977 | S. cerevisiae deletion strains, locus YLR370C, strain arc18, hits give low values 1.01 | S. cerevisiae deletion strains, locus YLR371W, strain rom2, hits give low values 0.984 | S. cerevisiae deletion strains, locus YLR384C, strain iki3, hits give low values 1.02 | S. cerevisiae deletion strains, locus YLR418C, strain cdc73, hits give low values 0.959 | S. cerevisiae deletion strains, locus YML016C, strain PPZ1, hits give low values 0.991 | S. cerevisiae deletion strains, locus YML032C, strain rad52, hits give low values 0.99 | S. cerevisiae deletion strains, locus YML120C, strain ndi1, hits give low values 0.994 | S. cerevisiae deletion strains, locus YML124C, strain tub3, hits give low values 0.974 | S. cerevisiae deletion strains, locus YMR058W, strain fet3, hits give low values 1.06 | S. cerevisiae deletion strains, locus YMR078C, strain ctf18, hits give low values 0.978 | S. cerevisiae deletion strains, locus YMR125W, strain sto1, hits give low values 1.01 | S. cerevisiae deletion strains, locus YMR129W, hits give low values 1.02 | S. cerevisiae deletion strains, locus YMR205C, strain PFK2, hits give low values 0.989 | S. cerevisiae deletion strains, locus YMR223W, strain ubp8, hits give low values 0.972 | S. cerevisiae deletion strains, locus YMR231W, strain pep5, hits give low values 1.01 | S. cerevisiae deletion strains, locus YMR263W, strain SAP30, hits give low values 0.997 | S. cerevisiae deletion strains, locus YMR307W, strain GAS1, hits give low values 0.957 | S. cerevisiae deletion strains, locus YNL067W, strain RPL9B, hits give low values 1.02 | S. cerevisiae deletion strains, locus YNL071W, strain lat1, hits give low values 1.02 | S. cerevisiae deletion strains, locus YNL128W, strain TEP1, hits give low values 0.981 | S. cerevisiae deletion strains, locus YNL153C, strain GIM3, hits give low values 1.05 and 1.02 | S. cerevisiae deletion strains, locus YNL175C, strain NOP13, hits give low values 1 | S. cerevisiae deletion strains, locus YNL183C, strain NPR1, hits give low values 0.967 | S. cerevisiae deletion strains, locus YNL197C, strain WHI3, hits give low values 1.04 | S. cerevisiae deletion strains, locus YNL209W, strain ssb2, hits give low values 1.01 | S. cerevisiae deletion strains, locus YNL224C, strain SQS1, hits give low values 0.999 | S. cerevisiae deletion strains, locus YNL233W, strain BNI4, hits give low values 1.01 | S. cerevisiae deletion strains, locus YNL248C, strain rpa49, hits give low values 0.987 | S. cerevisiae deletion strains, locus YNL250W, strain rad50, hits give low values 0.946 | S. cerevisiae deletion strains, locus YNL271C, strain bni1, hits give low values 0.967 | S. cerevisiae deletion strains, locus YNL298W, strain CLA4, hits give low values 0.969 | S. cerevisiae deletion strains, locus YNL307C, strain MCK1, hits give low values 0.975 | S. cerevisiae deletion strains, locus YNL322C, strain KRE1 (second series), hits give low values 0.982 | S. cerevisiae deletion strains, locus YNR049C, strain mso1, hits give low values 1 | S. cerevisiae deletion strains, locus YNR052C, strain pop2, hits give low values 0.977 | S. cerevisiae deletion strains, locus YOL006C, strain TOP1, hits give low values 1 | S. cerevisiae deletion strains, locus YOL012C, strain htz1 0.812 | S. cerevisiae deletion strains, locus YOL147C, strain pex11, hits give low values 0.977 | S. cerevisiae deletion strains, locus YOR001W, strain rrp6, hits give low values 1.01 | S. cerevisiae deletion strains, locus YOR061W, strain CKA2, hits give low values 0.99 | S. cerevisiae deletion strains, locus YOR069W, strain VPS5, hits give low values 0.986 | S. cerevisiae deletion strains, locus YOR070C, strain gyp1, hits give low values 0.998 | S. cerevisiae deletion strains, locus YOR080W, strain dia2, hits give low values 1.01 | S. cerevisiae deletion strains, locus YOR083W, strain WHI5 (second series), hits give low values 1.03 | S. cerevisiae deletion strains, locus YOR083W, strain WHI5, hits give low values 0.951 | S. cerevisiae deletion strains, locus YOR106W, strain vam3, hits give low values 1.03 | S. cerevisiae deletion strains, locus YOR136W, strain idh2, hits give low values 0.992 | S. cerevisiae deletion strains, locus YOR144C, strain elg1, hits give low values 0.982 | S. cerevisiae deletion strains, locus YOR184W, strain ser1, hits give low values 0.973 | S. cerevisiae deletion strains, locus YOR231W, strain MKK1, hits give low values 1.07 | S. cerevisiae deletion strains, locus YOR265W, strain rbl2, hits give low values 1 | S. cerevisiae deletion strains, locus YOR270C, strain vph1, hits give low values 1.05 | S. cerevisiae deletion strains, locus YOR290C, strain snf2, hits give low values 1 | S. cerevisiae deletion strains, locus YOR316C, strain cot1, hits give low values 0.986 | S. cerevisiae deletion strains, locus YPL051W, strain arl3, hits give low values 0.997 | S. cerevisiae deletion strains, locus YPL055C, strain LGE1, hits give low values 1.01 | S. cerevisiae deletion strains, locus YPL078C, strain atp4, hits give low values 1 | S. cerevisiae deletion strains, locus YPL106C, strain sse1, hits give low values 0.962 | S. cerevisiae deletion strains, locus YPL240C, strain hsp82, hits give low values 1 | S. cerevisiae deletion strains, locus YPL241C, strain CIN2, hits give low values 0.985 | S. cerevisiae deletion strains, locus YPL256C, strain CLN2, hits give low values 1.06 | S. cerevisiae deletion strains, locus YPR119W, strain clb2, hits give low values 0.983 | S. cerevisiae deletion strains, locus YPR141C, strain kar3, hits give low values 0.967 | S. cerevisiae deletion strains, locus YPR163C, strain tif3, hits give low values 0.983 | S. cerevisiae deletion strains, locus YPR167C, strain met16, hits give low values 0.986 | S. cerevisiae deletion strains, strain wtn01, hits give low values 0.958 | S. cerevisiae strains, strain wild type, hits give low values 0.999
